Source: the supplement of paper PMC10681739

Each sequence was assayed against T1, ETS1 (UniProt P14921) (assay: ETS1 binding intensity (PBM fluorescence), ETS1 alone (arbitrary fluorescence units); higher = stronger binding). Conditions: ETS1 concentration 1 nM; RUNX1 concentration 0 nM.
T1 sequence: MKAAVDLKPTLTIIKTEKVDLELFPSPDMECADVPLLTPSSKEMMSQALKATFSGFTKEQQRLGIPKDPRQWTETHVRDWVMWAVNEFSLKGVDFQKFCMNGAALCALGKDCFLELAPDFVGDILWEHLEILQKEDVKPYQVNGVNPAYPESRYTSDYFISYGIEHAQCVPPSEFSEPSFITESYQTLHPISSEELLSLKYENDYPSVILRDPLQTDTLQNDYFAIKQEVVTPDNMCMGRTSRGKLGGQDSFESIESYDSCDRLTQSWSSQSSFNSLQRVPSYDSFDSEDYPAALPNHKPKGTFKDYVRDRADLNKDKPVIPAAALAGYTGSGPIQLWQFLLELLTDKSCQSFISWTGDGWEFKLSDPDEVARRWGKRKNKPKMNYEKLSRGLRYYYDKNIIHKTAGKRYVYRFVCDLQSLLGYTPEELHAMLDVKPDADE

Point of comparison: CCTGTTTCCTGCCATCTGCCCTTCCTTTGTGGTCAA, ETS1 binding intensity 774. Against it:
- CAACTGACCGGACAGAACACAGCCACAAAACACGAG — lower, 512
- TTGCACACGTGGGCGGGAAGTGGTTAAGCGGCCTCA — higher, 1020
- GCCACATATTTCCTGTGACAACCCTGTGGTGTGGCT — lower, 641
- CTCCTGTTCCGGCTCAAAGGGAAACCGCTGCTTTTC — lower, 605
- GCCCACCCGCTTCCGGTTGTGGGCCCCGCCCGCCGA — higher, 5540
- AAGGCGGAGGAAGGGAAAATTGTGGTTGGGCAGAGG — lower, 511
- TGCATGCAACAGGAAGTGGGGTGTGGTTTGTTCTGG — higher, 11600
- CGAAGCCGGAAATGCTGAGTGTGCGGGGCCGAACGT — higher, 4230
- CTCGCGATTCCTCTTCCGCTGCGGTCTCCTTAACAC — lower, 634
- GTTCTTCCACGTCCGCGTTACCCACAACGGCAGTGG — lower, 564
- CCCGGAGGACGTCCGGCCTCTGTGAGCCGCAACCTT — lower, 440
- CGGGCGAGCGCAGGATGCGGTTGTCGAACGCGCGGC — lower, 764
- TTCTGCTACATCCTGCCCACTCCCTGTGGCTTCCAC — higher, 1090
- CTTTTCCATGCAGGAAGTGGTTTTTAGAGTGTAGAG — higher, 7750
- TGTGTAACTTCCTGGCTTTGGTGGTTTCCCCCTCCT — higher, 1150
- GACCGAGAGGAAGCAGCAAGGATCCTGCGGTTCCAG — lower, 505
- GGAGGGGCTGGCCGGAAGTGAACCGCAGAGCACGCT — higher, 11600
- AGGTACCAGGCCCGGAAACCACGGAAAGGGGAACTT — higher, 3050
- ACCAGAAGCACTGCAGGATGTGGTATCAAGACGCCT — higher, 2250
- GTGGCCTCTTCAACAGGAAACCACAATATTTTTGTT — higher, 4610
